The list is not random: actives were taken first. Their share in the collection is about 1%.
DUSP1 inh – MKP-1 phosphatase inhibitors, primary screen, biochemical, in vitro; recombinant MKP-1, OMFP hydrolysis fluorescence; inhibition, %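 (compounds tested at a single concentration somewhere between 10 and 100 µM)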; hit rate 0.15% among 65,000;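 active = inhibition above about 50%, limit read from the data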
SK-BR-3 tox 24h – SK-BR-3 proliferation inhibitors, primary screen, cell-based, human, 24 h | SK-BR-3 viability, CellTiter-Glo ATP luminescence; stronger effect = lower value | viability, % at 10 µM | hit rate 0.47% among 41,000 | AID 847, 2007;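 active = viability at or below the median of all test compounds minus 3 SD, in both replicates if run twice, cut at about 45% in these data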
Cdc25B block – inhibitors of Cdc25B phosphatase catalytic domain, primary screen, biochemical, OMFP fluorescence. M-phase inducer phosphatase 2 (Homo sapiens), P30305. recombinant Cdc25B, OMFP fluorescence Ex485/Em525. inhibition, %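 (compounds tested at 10 µM final in the well)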. hit rate 0.1% among 65,000. AID 368, 2006; in the data active = inhibition above about 50%
Target sequence (P30305 whole entry, looked up, the tested form may be a part): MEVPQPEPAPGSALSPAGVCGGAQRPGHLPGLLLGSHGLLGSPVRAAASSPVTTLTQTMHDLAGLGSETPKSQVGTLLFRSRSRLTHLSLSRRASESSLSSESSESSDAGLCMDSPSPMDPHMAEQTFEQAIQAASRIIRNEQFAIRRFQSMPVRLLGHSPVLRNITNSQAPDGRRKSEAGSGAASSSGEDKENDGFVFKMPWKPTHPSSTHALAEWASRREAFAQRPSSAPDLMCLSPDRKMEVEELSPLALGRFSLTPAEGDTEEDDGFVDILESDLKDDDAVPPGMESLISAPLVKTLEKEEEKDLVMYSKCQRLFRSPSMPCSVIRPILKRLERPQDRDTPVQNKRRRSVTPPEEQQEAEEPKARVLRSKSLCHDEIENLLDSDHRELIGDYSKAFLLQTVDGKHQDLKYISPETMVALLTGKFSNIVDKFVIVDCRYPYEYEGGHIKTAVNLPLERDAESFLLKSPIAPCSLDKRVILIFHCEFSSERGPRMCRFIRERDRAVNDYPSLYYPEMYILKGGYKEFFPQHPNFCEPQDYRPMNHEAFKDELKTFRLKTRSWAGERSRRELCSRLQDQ
WNV protease inh – inhibitors of WNV NS2B-NS3 protease, primary screen, biochemical, fluorogenic substrate | hit rate 0.18% among 65,000 | fluorogenic substrate Ex360/Em465; stronger effect = lower value | Genome polyprotein (West Nile virus), P06935 | z-score (concentration not given with the values); in the data active = z-score below about -3
Hsp90 inh – tumor Hsp90 inhibitors, primary screen, cell lysate, fluorescence polarization, NCI-N417 lysate; Heat shock protein HSP 90-alpha (Homo sapiens), P07900; Cy3B-geldanamycin FP displacement; inhibition, % at 30 µM; hit rate 0.35% among 64,000; AID 429, 2006;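 active = inhibition above 50%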
Numbers stand for hits; n = inactive; u = inconclusive; x = no result shown.

SMILES	DUSP1 inh	SK-BR-3 tox 24h	Cdc25B block	WNV protease inh	Hsp90 inh
Cn1c2ccccc2c2nn(-c3ccccc3)c(=O)cc21	n	n	n	-3.54	n
O=C1CC(NCc2ccco2)C(=O)N1CCc1ccccc1 (stereo not given)	n	n	52.7	n	n
COc1cccc(C(=O)NCC(=O)n2nc(C)cc2C)c1	n	n	n	n	121
O=C(CSc1nnc(Cc2cc(=O)[nH]c(=O)[nH]2)n1-c1ccccc1)NCC1CCCO1 (stereo not given)	n	n	n	n	89
CCCn1c(Nc2nc3ccccc3n2C)nc2ccccc21	n	9.8	n	n	n
Cc1ccc(NC(=O)COC(=O)c2ccc3c(c2)NC(=O)C2CCCN32)cc1C (stereo not given)	54	x	n	n	n
CCCCCC(=O)N1CC2(C)CN(C(=O)CCCCC)CC(C)(C1)C2=O	n	n	n	n	119.9
Cc1cccc(NC(=O)c2sc3nc(-c4ccccc4)cn3c2C)n1	n	x	n	n	n
Cc1nc2c(C(=O)NCc3ccc4c(c3)OCO4)c[nH]n2c(=O)c1Cl	n	x	n	n	n
O=C(OC1CCc2ccccc2C1=O)c1ccccc1O (stereo not given)	n	n	n	n	72
CCOC(=O)N1CCN(c2ccc3nnnn3n2)CC1	n	n	n	n	n
N=C(N)c1ccc(OCCCCCOc2ccc(C(=N)N)cc2)cc1 (tested in a mixture with another compound)	x	x	x	x	n
CC(C)(C)C(=O)NC1CCN(S(=O)(=O)c2cccc(C(F)(F)F)c2)CC1	n	23.1	n	n	n
CC(C)N=c1cc2n(-c3ccc(Cl)cc3)c3ccccc3nc-2cc1Nc1ccc(Cl)cc1	n	n	n	n	98.5
CCOc1cc(N2CCOCC2)c(OCC)cc1NC1=NCCCCC1	n	x	n	n	60.9
CCC(CO)Nc1nc(NCc2ccccc2)c2ncn(C(C)C)c2n1 (stereo not given)	x	x	x	x	n
CCNc1nc(NC(C)C)nc(NS(=O)(=O)c2ccc(Cl)cc2)n1	n	42.4	n	n	n
CCOC(=O)c1sc2nc(NC(=O)c3cccs3)sc2c1C	n	x	n	n	62.9
CCOCCCNC(=O)C(NC(=O)c1ccc(=O)[nH]c1)c1ccccc1 (stereo not given)	n	x	n	n	n
Cc1ccc(C)c(-n2nnnc2SCC(=O)NCCC2=CCCCC2)c1	n	x	n	n	n
C=CCn1c(SCC(=O)c2ccc(O)c(O)c2)nnc1-c1ccccc1OC	n	n	n	n	71.0
COc1ccc(C(C(=O)OC(C)CN(C)C)c2ccccc2)cc1 (stereo not given)	n	x	n	n	n
Oc1ccc(N=Cc2ccc(O)c(O)c2)cc1	n	x	n	n	93.1
COc1ccc2c(c1)[nH]c1c(C=Cc3ccccc3)nccc12	x	x	x	x	n
COc1ccc(OC)c2[nH]c(=O)c(CCNC(=O)C3CCCCC3)cc12	n	n	n	n	n
SMILES	DUSP1 inh	SK-BR-3 tox 24h	Cdc25B block	WNV protease inh	Hsp90 inh
CCCCNc1c(C(=O)OCC)c(C)nc2c1cnn2CC	x	x	x	x	n
Cn1c(CNc2ccc(Cl)cc2)nc2ccccc21	n	n	n	n	n
O=C(NCc1ccccn1)c1nnc(Cc2ccc(Cl)cc2)o1	n	x	n	n	n
CCn1c(CSc2nnc(-c3cccnc3)n2-c2ccccc2C)nc2cc(C(=O)O)ccc21	n	x	n	n	145
CCOC(=O)C1=C(C)NC(SCC(=O)Nc2nc(C)cs2)=C(C#N)C1c1cccs1 (stereo not given)	n	n	n	n	n
O=C(Nc1nc(-c2ccccn2)cs1)C1COc2ccccc2O1 (stereo not given)	n	x	n	n	n
O=C(CSc1nnc(Cc2cc(=O)[nH]c(=O)[nH]2)n1-c1ccc(Cl)cc1)NCC1CCCO1 (stereo not given)	n	n	n	n	n
O=S(=O)(c1ccc(F)cc1)N(CCO)CC(O)Cn1c2ccccc2c2ccccc21 (stereo not given)	n	u	n	-4.11	n
O=S(=O)(c1cccc(-c2nnco2)c1)N1CCCC1	n	x	n	n	91.3
Cc1ccc(S(=O)(=O)n2nc(OC(=O)c3cccs3)cc2N)cc1	n	x	n	-6.4	n
CCC(C)NCCNc1cc(OC)cc2cccnc12 (stereo not given)	x	x	x	x	127.4
COc1cccc(-c2nnc(SCC(=O)N(C(C)C)C(C)C)o2)c1	n	n	n	n	n
COc1ccc(Cn2nnnc2C(c2cc3cccc(C)c3[nH]c2=O)N2CCOCC2)cc1 (stereo not given)	n	n	51.9	n	n
CC(C)(C)C(=O)/C=C(N)/C=C/c1ccccc1	n	x	n	n	n

Compound activity deposited in PubChem by several laboratories.
